Measurements published in PubChem BioAssay (NCI).
Compounds without any hit were thinned out: in the full panel of roughly 83,000, 20% have a hit.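 Values shown are percent growth following 48 h exposure of cells in 96-well plates to a single concentration of compound; below 10 was considered active.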 Values without a mark were called inactive. Active and inactive are the calls of the source.

Tests used:
Test in all cases: NCI-60 one-dose screen, 48 h (100 = growth as untreated, 0 = no growth, -100 = all killed)
Conditions in all cases: 10 µM
HOP-92 NSCLC = tested on: HOP-92 NSCLC
786-0 renal = tested on: 786-0 renal
SN12C renal = tested on: SN12C renal
UO-31 renal = tested on: UO-31 renal
TK-10 renal = tested on: TK-10 renal
ACHN renal = tested on: ACHN renal
A498 renal = tested on: A498 renal
CCRF-CEM leukemia = tested on: CCRF-CEM leukemia
RPMI-8226 leukemia = tested on: RPMI-8226 leukemia
OVCAR-8 ovarian = tested on: OVCAR-8 ovarian
OVCAR-4 ovarian = tested on: OVCAR-4 ovarian
SK-OV-3 ovarian = tested on: SK-OV-3 ovarian
IGROV1 ovarian = tested on: IGROV1 ovarian
NCI/ADR-RES ovarian = tested on: NCI/ADR-RES ovarian
BT-549 breast = tested on: BT-549 breast
MDA-MB-435 melanoma = tested on: MDA-MB-435 melanoma
MCF7 breast = tested on: MCF7 breast
HCT-116 colon = tested on: HCT-116 colon
HCC-2998 colon = tested on: HCC-2998 colon
KM12 colon = tested on: KM12 colon

| Structure (SMILES) | growth (HOP-92 NSCLC) | growth (786-0 renal) | growth (SN12C renal) | growth (UO-31 renal) | growth (TK-10 renal) | growth (ACHN renal) | growth (A498 renal) | growth (CCRF-CEM leukemia) | growth (RPMI-8226 leukemia) | growth (OVCAR-8 ovarian) | growth (OVCAR-4 ovarian) | growth (SK-OV-3 ovarian) | growth (IGROV1 ovarian) | growth (NCI/ADR-RES ovarian) | growth (BT-549 breast) | growth (MDA-MB-435 melanoma) | growth (MCF7 breast) | growth (HCT-116 colon) | growth (HCC-2998 colon) | growth (KM12 colon) |
| --- | --- | --- | --- | --- | --- | --- | --- | --- | --- | --- | --- | --- | --- | --- | --- | --- | --- | --- | --- | --- |
| CC[C@]12C=CCN3CC[C@@]4(c5ccc(OC)cc5N(C)[C@H]4[C@@](O)(C(=O)OC)[C@@H]1OC(=O)CCCC[P+](c1ccc(C)cc1)(c1ccc(C)cc1)c1ccc(C)cc1)[C@@H]32 | -77.9% (active) | -91% (active) | -88.5% (active) | -96% (active) | -91.3% (active) | -99.3% (active) | -90.9% (active) | -72.4% (active) | -46% (active) | -86.6% (active) | -68.9% (active) | -82.3% (active) | -91.8% (active) | 71.8% | -97% (active) | -86.8% (active) | -81.2% (active) | -93.5% (active) | -85.8% (active) | -73.6% (active) |
| C[C@H]1[C@H](OC(=O)CCC(=O)N(CCCc2cn(-c3ccc(C#N)cc3)nn2)CCNc2ccnc3cc(Cl)ccc23)O[C@@H]2OC3(C)CC[C@H]4[C@H](C)CC[C@@H]1[C@@]24OO3 | 7.07% (active) | 50.7% | 58.9% | 15% | 54.2% | 44.5% | 110% | 15% | 27% | 22.3% | 41.9% | 84.4% | 44.5% | 28.4% | 24.2% | 28.8% | -28% (active) | 21.9% | 70.3% | 31.4% |
| O=C(NC([Se])=NC1CCCCC1)c1ccccc1 | 112% | 39.4% | 39.6% | 6.45% (active) | 28.8% | 34.5% | 73.3% | 54.5% | 56.2% | 40.9% | 75.7% | 5.33% (active) | 13.6% | 23.3% | 75.8% | 42.4% | 29.8% | 30.4% | 62.8% | 35.5% |
| CC(=O)Oc1ccccc1C(=O)NC([Se])=NC1CCCCC1 | 32% | -11.9% (active) | -42.7% (active) | -87.7% (active) | -52.9% (active) | 20.2% | 16.3% | 28.5% | 27.9% | -56.4% (active) | -13.3% (active) | -41.7% (active) | -46% (active) | -16.4% (active) | 33.8% | 8.85% (active) | 1.18% (active) | 21% | 28.1% | 5.47% (active) |
| COC(=O)CCn1c(-c2ccc(-n3cc(-c4ccc(O[C@H]5O[C@@H]6OC7(C)CC[C@H]8[C@H](C)CC[C@@H]([C@H]5C)[C@@]68OO7)cc4)nn3)cc2)nc2ccccc21 | 1.85% (active) | 32.3% | 16.3% | 6.53% (active) | 30.4% | 8.18% (active) | 74.4% | 28.1% | 20.3% | 9.58% (active) | 34.2% | 33.1% | 21.7% | 16.2% | -7.77% (active) | 24.5% | 11.1% | 11.6% | 38.5% | 18% |
| CC12OOC(C)(OO1)C2CCC(=O)NCCCNc1ccnc2cc(Cl)ccc12 (stereo not given) | 4.9% (active) | -12.2% (active) | 91.9% | -99.4% (active) | 23.4% | -100% (active) | 114% | 3.13% (active) | 39% | 94.9% | -42.2% (active) | 103% | 67.1% | 99.9% | 121% | 93.8% | 58.1% | 3.56% (active) | 106% | 86.4% |
| COCCOCCOCCOc1ccc(-n2cc(-c3ccc(O[C@H]4O[C@@H]5OC6(C)CC[C@H]7[C@H](C)CC[C@@H]([C@H]4C)[C@@]57OO6)cc3)nn2)cc1 | 83.2% | 56.7% | 83% | 11.5% | 36.7% | 17.4% | 93.8% | 53.7% | 20.9% | 22.2% | 28.8% | 84% | 50.2% | 34.2% | 3.83% (active) | 19.3% | 14.9% | 37.3% | 59.2% | 31.6% |
